40 molecules from PubChem BioAssay (NCI) can be followed below.

This is part of a sample that, as a whole, favours compounds with a hit. Of some 83,000 tested, about 20% had one in any assay.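 48-hour exposure, single concentration, 96-well plates; percent growth endpoint where 0 means no net growth. Active: below 10.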 Calls of active or inactive are those of the source.

The assay relates to LOX IMVI melanoma. As to the kind of experiment: NCI-60 one-dose screen, 48 h (100 = growth as untreated, 0 = no growth, -100 = all killed). Conditions: 10 µM unless noted. The method, then: Growth inhibition of the LOX IMVI human tumor cell line is measured as a screen for anti-cancer activity. Cells are grown in 96 well plates and exposed to the test compound for 48 hours. Compounds are tested at a single concentration, which is 10^-5 M for most compounds. The reported endpoint is percent growth (GI% or GIPRCNT), where numbers from 0 - 100% represent growth inhibition, and numbers from -100% - 0 represent cell death. For example, a value of 40 represents 60% growth inhibition. A value of 0 means no net growth occurred over the course of the experiment. A value of -40 indicates 40% of cells at the beginning of the experiment died by the end of the experiment. A value of -100 means all cells are dead at the end of the experiment.
NCI-60 Human Tumor Cell Lines Screen was performed using the standard one-dose NCI protocol, which is described in more detail at https://dtp.cancer.gov/discovery_development/nci-60/default.htm.
Compounds with GIPRCNT values below 10 were considered active. Activity score was based on GIPRCNT using the following formula: […]
Score is 0 for GIPRCNT values of 100 or above, 50 for GIPRCNT values of 0, and 100 for GIPRCNT values of -100.
In the case of `CCCCCCCCN=C(NCCCCCCCC)SCc1cccc2ccccc12`, the growth is -96% (active).

As to `COc1nccc2c(Sc3ccccc3)nc(N)nc12`, the growth is 107% (inactive). Take `CCN(CC)c1ccc(/C=N/N=C(N)N)cc1`: the growth is 55.5% (inactive). Take `COc1cc(-c2nn(C(=O)NCCN3CCN(C)CC3)cc2-c2ccncc2)ccc1Cl`: the growth is 85.9% (inactive).

Take `O=C1Nc2ccccc2/C1=C\c1nc(C2CCN(S(=O)(=O)c3ccc(F)cc3)CC2)n2ccccc12`: the growth is 49.2% (inactive). Take `CN(C)c1nc(-c2cccs2)n2nc(-c3ccco3)cc2n1`: the growth is 77.6% (inactive). Consider `CC(C)(C)[Si](C)(C)OC1[C@@H](O[Si](C)(C)C(C)(C)C)[C@@H](CNC(=O)NC(=O)NC(=O)CI)O[C@H]1n1cnc2c(NC(=O)Nc3ccccc3)ncnc21` (stereo not given in full), for which the growth was -80.7% (active). For `O=S(=O)(Cc1ccc(Cl)cc1Cl)c1ccc(Cl)cc1`, the growth was 15.7% (inactive). For the molecule `CCOC(=O)C1C(=O)C=C(c2cc(OC)c(OC)c(OC)c2)CC1c1sc(N(C)Cc2ccccc2)nc1Cl` (stereo not given), the growth is 94% (inactive). As for `c1ccc2oc(-c3cnc4nonc4n3)cc2c1`, the growth is 94.6% (inactive).

For the molecule `CC(=O)Oc1ccccc1C(=O)Nc1ncc([N+](=O)[O-])s1`, the growth is 23.4% (inactive). As to `CC(C)(C)c1ccc(C(=O)Nc2sc3cc(O)ccc3c2C(N)=O)cc1`, the growth was 23.3% (inactive). With `O=C1/C=C/[C@@H](O)[C@@H]2C[C@@H](O)C[C@H]2/C=C/CCC[C@H]([C@@H](O)CO)O1`, the growth is 38.7% (inactive).

Take `C=C(C)[C@@H]1CC[C@]2(C(=O)O)CC[C@]3(C)[C@H](CC[C@@H]4[C@@]5(C)C[C@@H](CC#Cc6ccc(C(C)=O)s6)[C@H](O)C(C)(C)[C@@H]5CC[C@]43C)[C@@H]12`: the growth was 65% (inactive). The figure for `Cc1cc(-c2ccc(N=Nc3c(S(=O)(=O)O)cc4cc(S(=O)(=O)O)cc(O)c4c3O)c(C)c2)ccc1N=Nc1c(S(=O)(=O)O)cc2cc(S(=O)(=O)O)cc(O)c2c1O` is 107% (inactive); for `CC1OC(n2c3ccccc3c3c4c(c5c6ccccc6[nH]c5c32)C(=O)N(CCN2CCOCC2)C4=O)CC(O)C1O` (stereo not given) it is 2.7% (active); for `COc1ccc(CC2c3cc(OC)c(OC)cc3CC[N+]2(C)CCC(=O)OCCCCCOC(=O)CC[N+]2(C)CCc3cc(OC)c(OC)cc3C2Cc2ccc(OC)c(OC)c2)cc1OC` (stereo not given) it is 81% (inactive). Take `Cc1cc2nc(CN)[nH]c2cc1C`: the growth was 109% (inactive). With `CC(C)(C)c1nn(-c2ccccc2)c2c1C(=O)CSC(c1ccc3c(c1)OCO3)N2` (stereo not given), the growth was 87% (inactive). Regarding `CC(C)CCSc1nc(Nc2ccccc2)c(C#N)c(-c2ccc(F)cc2)n1`, the growth is 60.4% (inactive). Take `CCOc1cc(/C=N\NC(=O)C[N+](C)(C)C)ccc1O`: the growth is 103% (inactive). As to `CC(C)CCSc1nc(-c2ccc(F)cc2)c(C#N)c(N2CCN(C)CC2)n1`, the growth was 77.6% (inactive).

Regarding `COc1cc(NC(=O)CSc2nc3ccc(Cl)cc3c(=O)n2Cc2ccccc2)cc(OC)c1OC`, the growth is 74.5% (inactive). As for `O=C(Cc1ccc([N+](=O)[O-])cc1)Oc1ccccc1`, the growth was 107% (inactive). As to `COC(=O)c1ccc2c(c1)nc(-c1ccc(Cl)cc1)n2-c1cc(C(C)(C)C)[nH]n1`, the growth was 44.2% (inactive).

For the molecule `COc1ccc(C(=O)OC2C(OC3C(O)COC(O[C@H]4C[C@H]5[C@@H]6CC=C7C[C@@H](O)CC[C@]7(C)[C@H]6CC[C@]5(C)[C@H]4[C@H](C)C(=O)CCC(C)C)C3OC(N)=O)OCC(O)C2O)cc1` (stereo not given in full), the growth is -58.3% (active). As to `Nc1ncnc2c1N=C(c1ccc3c(c1)OCO3)CC(c1ccc(Cl)cc1)N2` (stereo not given), the growth was 76.2% (inactive). As to `C[C@H](NC(=O)c1snnc1C1CC1)c1c(F)cccc1Cl`, the growth is 93.9% (inactive). For `O=C(c1ccccc1)C1OC1C(=O)c1ccccc1` (stereo not given), the growth was 2.54% (active). The figure for `CC(C)c1ccc2c(c1)CCC1C2CCCC1(C)NCc1ccccc1` (stereo not given) is 52.1% (inactive); for `CC(=O)O[C@@H]1CC2C(C)(C)CCCC2(C)C2=C1C(=O)C(C(C)C)=CC2=O` (stereo not given in full) it is 10.6% (inactive). The figure for `CC(C)(C)c1nn(-c2ccccc2)c2c1C(=O)CSC(c1ccccc1Cl)N2` (stereo not given) is 35.5% (inactive). In the case of `COc1ccc(-c2cc(-c3cn(-c4cccc(Cl)c4)nc3-c3ccc(OC)cc3)[nH]c(=S)n2)cc1`, the growth was 7.63% (active). As for `O=C(Nc1ccccc1)c1cc2ccccc2s1`, the growth was 83.4% (inactive).

`Cc1cccc(/C=N/n2c(-c3ccc(Cl)cc3)nc3c(Br)cc(Br)cc3c2=O)c1`: the growth was 52.6% (inactive). Turning to `COc1ccc(Nc2nc(N)nc3c(=O)[nH]ccc23)cc1`, the growth was 102% (inactive). With `Cc1csc(N/N=C/c2ccncc2)n1`, the growth is 100% (inactive). For `COc1ccc(-c2nc3c(c(-c4ccc(Cl)cc4)nn3-c3ccccc3)c(-c3ccc(O)cc3)c2C#N)cc1`, the growth was 12.4% (inactive).

Regarding `O=C(CCl)N1c2ccccc2Oc2ccc3ccccc3c21`, the growth was -81.1% (active). On to `O=C(NO)c1ccc(CNc2cccc3nc(C4CC4)n(-c4ccccc4)c(=O)c23)cc1`, for which the growth is -34.9% (active).
